# From PubChem
# TGFb SMAD3 inh = qHTS for Inhibitors of TGF-b. HepG2 CAGA-GFP TGF-b/SMAD3 reporter, GFP fluorescence, 18 h; TGF-beta stimulated, 500 pg/mL final. Potency, µM (series often up to 46.1 µM), inactives show top-dose activity, negative = inhibition, most hits filed as inhibitors. hit rate 1.2% among 410,000. AID 588855, 2011; note: % is set by controls: 0 for no effect and ±100 for the full control effect; nearly all actives have a fitted effect of over 65% in size
#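 First, reporter cells (HEPG2 CAGA-GFP) rested 2 h at 37 degrees C. Next, compounds were pinned in and TGF-beta added to 500 pg/mL final. After 18 h, GFP was imaged per cell and summed per well.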
# RORgamma inh = qHTS for inhibitors of ROR gamma transcriptional activity; Nuclear receptor ROR-gamma (Mus musculus), P51450; Potency, µM (top dose mostly 53.6 µM), for inactives: at the top dose activity change, negative = inhibition, actives largely listed as inhibitors; hit rate 5.4% among 310,000; Drosophila S2 Gal4-RORgamma UAS-luciferase reporter, 20 h; note: % is set by controls: 0 for no effect and ±100 for the full control effect; nearly all actives have a fitted effect of over 60% in size
# Target sequence (P51450 whole entry, looked up, the tested form may be a part): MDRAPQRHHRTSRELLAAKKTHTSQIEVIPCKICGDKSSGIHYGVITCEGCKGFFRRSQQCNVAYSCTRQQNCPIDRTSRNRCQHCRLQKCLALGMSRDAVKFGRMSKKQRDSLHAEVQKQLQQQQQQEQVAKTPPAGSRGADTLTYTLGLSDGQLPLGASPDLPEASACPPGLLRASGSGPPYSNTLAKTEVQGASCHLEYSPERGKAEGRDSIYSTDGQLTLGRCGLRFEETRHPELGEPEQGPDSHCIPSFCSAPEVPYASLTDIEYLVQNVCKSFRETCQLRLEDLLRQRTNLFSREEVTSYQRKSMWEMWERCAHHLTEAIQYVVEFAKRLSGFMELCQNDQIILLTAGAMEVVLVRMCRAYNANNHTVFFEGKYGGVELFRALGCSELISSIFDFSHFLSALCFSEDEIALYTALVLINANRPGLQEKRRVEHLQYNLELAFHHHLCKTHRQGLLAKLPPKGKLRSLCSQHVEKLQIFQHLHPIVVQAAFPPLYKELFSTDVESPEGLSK
#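 Read-out: Photinus luciferase luminescence; inhibitors lower reporter signal. Insect Schneider cells with Gal4-ROR gamma fusion under metallothionein promoter, UAS reporter; 700 uM final copper sulfate induction, 20 hr, ambient temperature.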
# S2 tox = Viability Counterscreen for Primary qHTS for Inhibitors of ATXN expression. S2 cells (HEK-293 line with an ATXN2-luciferase reporter) viability, CellTiter-Fluor protease fluorescence, 24 h. AID 651635, 2014. Potency, µM (series often up to 56.7 µM), most hits filed as cytotoxic. hit rate 0.49% among 400,000; note: nearly all actives have a fitted effect of over 40% in size
# HepG2 tox = qHTS for Inhibitors of TGF-b: Cytotox Counterscreen; hit rate 0.76% among 410,000; HepG2 CAGA-GFP viability, ATP luminescence, 18 h; Potency, µM (highest dose often 46.1 µM), without a hit: top-dose activity change, negative = cytotoxicity, usual class: cytotoxic; AID 588856, 2011
#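 HepG2 CAGA-GFP cells (1000/well, DMEM with 1% FBS) received compound, then TGF-beta at 500 pg/mL final, and were incubated 18 hours at 37 degrees C. Viability was read by CellTiter-Glo luminescence. Media-only wells were set as complete cell-killing and DMSO as no toxicity.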
# Gal4-VP16 FLuc = VP16 counterscreen qHTS for inhibitors of ROR gamma transcriptional activity. hit rate 3.5% among 310,000. Potency, µM (doses to about 53.6 µM), for inactives: at the top dose activity, negative = inhibition, most hits filed as inhibitors. AID 2546, 2010. Drosophila S2 Gal4-VP16 UAS-luciferase, luminescence, 20 h;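 note: Gal4-VP16 expression switched on by copper sulfate through the metallothionein promoter; % is set by controls: 0 for no effect and ±100 for the full control effect; nearly all actives have a fitted effect of over 50% in size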
# ATXN2 expr inh = Primary qHTS for Inhibitors of ATXN expression; Potency, µM (titrated, usually from 57 µM), without a hit: at the highest dose activity change, negative = inhibition, actives largely listed as inhibitors; HEK-293 ATXN2-luciferase reporter, luminescence, 24 h; hit rate 0.72% among 360,000; AID 1745845, 2022; note: % is set by controls: 0 for no effect and ±100 for the full control effect; nearly all actives have a fitted effect of over 55% in size
#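 qHTS (up to 57 uM final) was run with 24 h compound exposure of reporter cells at 37 °C. Each well was multiplexed: SteadyGlo luminescence measured ATXN2-luciferase expression after a fluorogenic Gly-Phe-AFC viability readout (25 uM final).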
# * = called active by the depositor; i = inactive; ? = inconclusive; / = not tested or not shown; [ ] = remark or other dose. Only some compounds are listed: those with a hit (about 6.3% of all), similar ones and a draw of the others. Calls come from the whole dose curve; as a rule, active = well fitted curve in the direction sought with a large enough effect; inconclusive = small, poorly fitted or top-dose-only effect, or another doubt; inactive = no such curve, though single readings can be large; an effect the other way counts as inactive or inconclusive. Potency is the fitted concentration of half-maximal effect.
SMILES,TGFb SMAD3 inh,RORgamma inh,S2 tox,HepG2 tox,Gal4-VP16 FLuc,ATXN2 expr inh
Cc1[nH]c(=O)[nH]c(=O)c1/C=N/NC(=O)[C@@H](NC(=O)OC(C)(C)C)C(C)C,14%,-18%,i,-13%,-6%,0%
O=c1oc2c(O)cccc2cc1-c1nc2ccccc2[nH]1,34%,?,/,-34%,?,9%
COC(=O)N1CCCCC1c1cc(C(=O)Nc2ccccc2Cl)no1 (centres undefined),-11%,/,i,-26%,/,6%
CN(C)Cc1c(C(=O)N/N=C/c2cccc3ccccc23)nnn1-c1nonc1N,2%,6%,i,-5%,-4%,-4%
CCOc1ccc(CNS(=O)(=O)c2ccc3c(c2)CC(C)N3C(C)=O)cc1OC (centres undefined),-17%,/,i,-2%,/,-22%
CC1(C(=O)O)CCCN(C(=O)c2ccc(OC(F)F)cc2)C1 (centres undefined),34%,/,i,-2%,/,10%
C[C@H](CO)N1C[C@H](C)[C@@H](CN(C)Cc2ccc(-c3ccccc3)cc2)Oc2c(NS(=O)(=O)c3ccccc3)cccc2C1=O,?,/,?,-23%,/,0%
O=c1c(CCc2ccccc2)nc2cnc(N3CCNCC3)nc2n1Cc1ccc(F)cc1,/,4.5µM*,/,/,?,/
NNC(=O)CSCc1ccc(Cl)cc1Cl,-3%,-16%,i,-17%,9%[10 µM],?
COc1ccccc1CNC(=O)C1(C)CCN1C(=O)Cc1ccc(-c2ccccc2)cc1 (centres undefined),-5%,/,?,-34%,/,?
O=C(CN1c2ccccc2Sc2ccccc21)NNC(=S)Nc1ccc(Cl)cc1,?,10µM*,i,-13%,?,-23%
CCOc1cc(/C=N/NC(N)=O)cc(Br)c1OCC(=O)Nc1cccc2ccccc12,17%,-34%,i,11µM*,0%,-17%
Cc1cc2ccccc2cn1,-11%,/,/,-28%,/,/
CC(=O)Oc1ccc2nc(/C=C/c3ccccc3)oc(=O)c2c1,23%,6.3µM*,i,5%,?,0%
CC1(C(=O)NS(=O)(=O)c2ccc(Br)cc2)CCN1C(=O)C1CCCCC1 (centres undefined),-4%,/,i,-1%,/,6%
Cc1cccc(N2C(=O)CC(Sc3ncn[nH]3)C2=O)c1 (centres undefined),-9%,13µM*,i,-19%,-11%[10 µM],-12%
CCN1C(=O)/C(=C\c2ccncc2)SC1=Nc1ccc(C)c(C)c1,?,11µM*,?,-55%,?,-30%
O=c1c(-c2ccc(F)cc2)nc2cncnc2n1C1CC1,/,-12%,/,/,-15%,/
COc1ccccc1C1CN(Cc2cnn(C)c2)Cc2ccccc2O1 (centres undefined),/,/,i,/,/,/
Cn1nccc1C(=O)NCC1CCC2(CCN(Cc3cccc4ncccc34)CC2)O1 (centres undefined),/,/,i,/,/,/
CCn1c(-c2ccco2)n[nH]c1=S,-7%,16µM*,i,20%,?,-1%
CC1CCN(C(=O)c2ccc(NC(=O)c3cccs3)cc2)CC1,4%,44%,?,12%,-3%,10%
Cc1ccc(NC2=C/C(=N/S(=O)(=O)c3cccs3)c3ccccc3C2=O)cc1,?,10µM*,7.9µM*,4µM*,6.3µM*,7.9µM*
CSCC[C@@H]1NC(=O)[C@@H](NC(=O)[C@H](CCCNC(=N)N)NC(=O)[C@H](CC(C)C)NC(=O)[C@H](CCSC)NC(=O)[C@H](CC(=O)O)NC(=O)[C@H](Cc2ccccc2)NC(=O)[C@@H](N)CC(=O)O)CSSC[C@@H](C(=O)N[C@@H](Cc2c[nH]c3ccccc23)C(=O)N[C@@H](CCC(N)=O)C(=O)N[C@@H](Cc2ccc(O)cc2)C(=O)O)NC(=O)[C@@H]2CCCN2C(=O)[C@H](CCCNC(=N)N)NC(=O)[C@H](Cc2ccccc2)NC(=O)[C@H](C(C)C)NC(=O)[C@H](CCCNC(=N)N)NC(=O)CNC(=O)[C@H](CC(C)C)NC1=O,/,21%,/,/,-5%,/
C[C@@H](NC(=O)c1nc[nH]c1C(=O)N[C@@H](Cc1ccccc1)C(=O)OC(C)(C)C)c1ccccc1,?,4µM*,/,-58%,7.1µM*,?
Cc1ccc(C(=O)NC(=S)NCc2ccco2)cc1,-10%,10µM*,i,-19%,?,2%[11.3 µM]
O=C(NN=C(Cc1ccccc1)Cc1ccccc1)c1ccccc1O,6%,3.5µM*,i,-17%,?,-6%
